Assay [1] has as its system XIP peptide (Xip251-270) binding. Briefly: XIP fragment 251-270 binding compounds – biochemical, small-molecule microarray, fluorescence 635/667 nm, 0.1 µg/mL protein, primary screen (AID 1182). The following applies: fluorescent protein binding, 635 nm, higher = more signal, called active from +8 up or from −8 down.
The test system of the next assay is XIP peptide (Xip251-270). Briefly: compounds binding XIP fragment 251-270 – biochemical, small-molecule microarray, fluorescence 635/667 nm, 0.5 µg/mL protein, primary screen (AID 1183). Conditions: fluorescence 635 nm, higher = more signal.
Assay [2] can be described thus: blood-stage malaria parasite viability loss – strain 3D7, DAPI fluorescence, 100 nL, primary screen (AID 1184).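 Also: parasites grown inside human red blood cells in medium with human serum.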 Conditions: P. falciparum 3D7 growth, 3 d, higher = more signal.
The target in assay [3] is Homeobox protein Hox-A13 (Mus musculus) (UniProt Q62424). Briefly: disruptors of Hoxa13 oligonucleotide interaction – biochemical, fluorescence polarization, labeled oligonucleotide, primary screen (AID 1185). The following applies: Hoxa13:DNA binding, 15 min, higher = more signal, called active from +8 up or from −8 down. For orientation: In fluorescence polarisation assays a small probe gives low polarisation when free and higher when bound to something large.

The structures appear in SMILES notation. Activity calls are given as the source filed them.

Sequence of Homeobox protein Hox-A13 (Mus musculus) (Q62424 whole entry, looked up): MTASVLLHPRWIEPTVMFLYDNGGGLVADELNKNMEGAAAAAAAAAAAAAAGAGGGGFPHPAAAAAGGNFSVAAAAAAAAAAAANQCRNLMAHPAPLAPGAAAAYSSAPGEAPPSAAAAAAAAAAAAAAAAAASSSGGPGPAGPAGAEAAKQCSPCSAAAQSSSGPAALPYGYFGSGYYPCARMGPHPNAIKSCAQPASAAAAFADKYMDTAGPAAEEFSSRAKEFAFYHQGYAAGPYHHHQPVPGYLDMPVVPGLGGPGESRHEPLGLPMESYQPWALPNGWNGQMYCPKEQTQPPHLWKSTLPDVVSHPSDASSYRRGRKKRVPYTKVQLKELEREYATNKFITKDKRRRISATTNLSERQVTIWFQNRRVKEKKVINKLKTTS

`CO[C@@H]1COC(=O)CC=C[C@H](C)[C@H](OC)COC(=O)[C@@H]2CCCN2C(=O)CC=C[C@H]1C`: the composite z-score in assay [1] is 0.233 (inactive); with XIP peptide (Xip251-270), 0.607. The z-score in assay [2] is -1.52; in assay [3], -1.11 (inactive).

For `CN1CCc2nc(-c3ccccc3)c(-c3ccccc3)cc2C1`, the composite z-score in assay [1] was -0.368 (inactive); in the assay on XIP peptide (Xip251-270) it was 0.0309. Besides, the z-score in assay [2] is 0.309; in assay [3], -0.07 (inactive).

Consider `CO[C@H]1COC(=O)[C@H](C)COC(=O)[C@H](C)NC(=O)CC=C[C@H]1C`, for which the composite z-score in assay [1] is 0.126 (inactive); in the assay with XIP peptide (Xip251-270), 0.506. Moreover, the z-score in assay [2] is 0.0087; in assay [3], -0.299 (inactive).

`COC(=O)CC=C[C@@H](C)[C@@H](C=NOC[C@@H](C)[C@H](OCc1ccccc1)C(C)C)OC`: the composite z-score is 0.0918 (inactive) in assay [1] and -0.0012 in the assay on XIP peptide (Xip251-270). For the same compound, the z-score in assay [2] is -0.469; in assay [3], -3.36 (inactive).

With `CC(C)=CCCC(C)=CCON=C1[C@H]2CCn3c(=O)n(-c4ccccc4)c(=O)n3[C@H]2[C@H](O)[C@@H]2O[C@H]12`, the composite z-score in assay [1] was 0.246 (inactive); in the assay on XIP peptide (Xip251-270), 0.598. Also, the z-score in assay [2] was -2.23; in assay [3], -4.57 (inactive).

Consider `C=CC[C@@H]1C=CC(ON=C(C)C)[C@@H](CO)O1` (some centres not stated), for which the composite z-score in assay [1] was -0.649 (inactive); with XIP peptide (Xip251-270) it was -0.0372. Besides, the figures for the z-score in assay [2] and in assay [3] were 0.367 and 2.62 (inactive), respectively.

Consider `CC(=O)OC[C@H]1O[C@@H](ON=C(C)C)[C@H](OC(C)=O)[C@@H](OC(C)=O)[C@@H]1OC(C)=O`, for which the composite z-score in assay [1] was -0.0542 (inactive); with XIP peptide (Xip251-270), -0.245. In addition, the z-score was 0.213 in assay [2] and -0.383 (inactive) in assay [3].

For `COc1ccc(COC(=O)NN=C2C[C@@H](O)[C@@H](O)[C@@H]3[C@@H]4C(=O)N(C5CCCCC5)C(=O)[C@@H]4CC[C@@H]23)cc1`, the composite z-score in assay [1] is 0.524 (inactive); in the assay on XIP peptide (Xip251-270), 0.0499. In addition, the z-score in assay [2] is -1.07; in assay [3], -4.36 (inactive).

The values above are taken from PubChem BioAssay.
